D2 antag = antagonizes the human D2 dopamine receptor | HEK293 TREx D2 cells, calcium flux, dopamine EC80 | P14416 | 340,000 compounds, 2% hits | AID 485344 | inhibition, % at 10 µM; in the data active means inhibition above about 30%; inactive means below that, where a call was filed
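Inhibition of EC80 dopamine-driven calcium flux, recorded kinetically, defines activity here; cells are a tetracycline-induced HEK293 T-REx line expressing force-coupled D2.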
D2 ag-1 = D2 dopamine receptor (human) agonism | 340,000 compounds, 0.53% hits | AID 485358 | activation, % at 2 µM | P14416 | HEK293 T-REx D2 cells, calcium flux agonist mode;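 active means activation over 3 SD above normal in the single-dose calcium agonist read, cut at about 30% in these data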
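Agonism is scored from calcium flux in a force-coupled, inducible HEK293 cell line expressing D2, read kinetically for 180 s after compound addition against dopamine controls.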
D2 PAM-1 = potentiates the human D2 dopamine receptor allosterically. P14416. DiscoveRx D2 beta-arrestin cells, luminescence, 90 min; 100% = 57 uM dopamine signal. potentiation, % (test concentration not listed). 360,000 compounds, 0.23% hits. AID 624464; in the data active means potentiation above about 50%; inconclusive means mostly about 30% to 49%
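D2 cells co-treated with compound plus 50 nM dopamine (EC20) for 90 min at 37 deg C to detect potentiation. Beta-arrestin recruitment was read as enzyme-fragment luminescence after 1 h at ambient temperature. Full response was set by 57 uM dopamine.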
D2 PAM-2 = D2 dopamine receptor (human) potentiation | P14416 | HEK293 T-REx D2, calcium flux, EC20 dopamine potentiation | potentiation, % at 10 µM | 340,000 compounds, 0.34% hits | AID 485347;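 active means potentiation over 3 SD above the plate norm, cut at about 30% in these data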
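Primary screen. Calcium kinetics in induced HEK293 T-REx D2 cells: compound pre-addition 180 s, EC20 dopamine, 180 s more.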
D2 ag-2 = agonists of human D2 dopamine receptor (beta-arrestin). 360,000 compounds, 0.084% hits. DiscoveRx PathHunter D2 beta-arrestin, luminescence, 90 min; 100% = 57 uM dopamine signal. AID 624465. P14416. activation, % (no concentration beside the values); in the data active means activation above about 40%; inconclusive means between about 15% and that limit
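DiscoveRx PathHunter D2 beta-arrestin cells (2,100/well) attached overnight, then compound-stimulated 90 min at 37 C in HBSS/10 mM HEPES/0.1% Tween-20 buffer; beta-galactosidase complementation read by luminescence after 1 h at ambient temperature. Dopamine 57 uM final (EC100) as control.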
D3 ag = activates human D3 dopamine receptor beta-arrestin recruitment; shares compounds with D2 ag-1; DiscoveRx D3 beta-arrestin cells, luminescence, 90 min; Potency, µM (titrated, usually from 76.9 µM), hits mostly activators; 2,300 compounds, 4% hits; further: nearly all actives have a fitted effect of over 70% in size
Target sequence (P35462 whole entry, looked up): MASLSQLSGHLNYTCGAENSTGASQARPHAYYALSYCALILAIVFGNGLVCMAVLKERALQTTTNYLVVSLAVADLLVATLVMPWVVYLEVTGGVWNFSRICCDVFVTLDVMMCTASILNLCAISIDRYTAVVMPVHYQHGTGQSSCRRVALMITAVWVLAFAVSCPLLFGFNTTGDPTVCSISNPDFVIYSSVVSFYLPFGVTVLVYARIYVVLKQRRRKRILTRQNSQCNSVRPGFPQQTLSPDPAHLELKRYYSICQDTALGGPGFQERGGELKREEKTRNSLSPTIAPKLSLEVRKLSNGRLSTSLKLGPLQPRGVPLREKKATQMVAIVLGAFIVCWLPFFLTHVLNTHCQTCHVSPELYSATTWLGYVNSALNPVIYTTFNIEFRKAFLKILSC
D2 ag-3 = D2 receptor agonism, beta-arrestin counterscreen; shares compounds with D2 ag-1; DiscoveRx PathHunter D2 beta-arrestin, luminescence, 90 min; response scale: percent relative to full dopamine signal; Potency, µM (doses to about 76.9 µM), usual class: activators; 2,300 compounds, 5.9% hits; AID 720507; further: nearly all actives have a fitted effect of over 70% in size
A number is an active result; - = inactive; ? = inconclusive; . = not tested or not shown; ! = not confirmed by another sample. In the library only some 2.4% were active in any assay of this set; here they are far more common. Unless noted, the call rests on the fitted dose curve; in most records, active means well fitted activation curve with a large enough effect; inconclusive means small, poorly fitted or top-dose-only effect; inactive means flat fitted curve, though single readings scatter.

SMILES	D2 antag	D2 ag-1	D2 PAM-1	D2 PAM-2	D2 ag-2	D3 ag	D2 ag-3
CC1(C)OC(=O)C=C[C@]2(C)[C@H]3CC[C@@]4(C)[C@H](C(=O)O)OC(=O)[C@H]5O[C@]54[C@]3(C)C(=O)C[C@@H]12	-	-	-	-	-	-	-
O=S(=O)(c1ccc(OCC(O)CN2CCN(c3ccccc3)CC2)cc1)N1CCOCC1 (centres undefined)	96	85	-	-	44	?	7.1µM
CCCCCn1c(-c2ccc(OC)c(OC)c2)nc2ccccc21	.	-	.	-	.	.	.
CCOc1ccc(C(=O)Nc2c(C(=O)Nc3ccccc3OC)oc3ccccc23)cc1OCC	.	-	.	-	.	.	.
COc1ccc(C)cc1NC(=O)c1ccc(CN2CCN(c3ccccc3)CC2)cc1	88.8	79.5	-	-	?	-	?
COc1ccc(CCNc2ncnc3c2nnn3C)cc1	.	-	.	-	.	.	.
COC(=O)c1ccccc1NC(=O)c1cc2ccccc2o1	-	-	-	-	-	.	.
O=C(c1ccc(N2CCCC2=O)cc1)N1CCN(c2ccccc2F)CC1	-	55	-	-	-	?	-
COc1ccc(NC(=O)CCCn2nc(C)c3sc4ccccc4c3c2=O)cc1	.	-	.	-	.	.	.
Cc1ccc(NC(=O)CCNC(=O)Nc2ccccc2)cc1S(=O)(=O)N(C)C	-	-	-	-	-	.	.
Cc1cc(C(=O)O[C@H]2[C@H](Cc3ccccc3)NS(=O)(=O)[C@H]3C[C@@H]4C=C[C@]23O4)ccc1[N+](=O)[O-]	-	-	-	-	-	-	-
O=C1C2CCCN2C(=O)N1CCCN1CCN(c2cccc(Cl)c2)CC1 (centres undefined)	31	-	-	-	-	-	-
CCC(=O)NC(C)C(c1cccs1)N1CCN(Cc2ccccc2)CC1 (centres undefined)	-	45	-	-	-	-	-
CCOC(=O)COc1ccc(CC)cc1C(=O)c1ccn2nc(-c3ccc(Cl)cc3)cc2n1	.	-	.	-	.	.	.
CCCN(Cc1cc2cccc(C)c2[nH]c1=O)C(=O)c1cccc(Cl)c1	.	-	.	-	.	.	.
CC(=O)c1ccc(S(=O)(=O)NC2CC(=O)N(c3cccc(F)c3)C2)cc1 (centres undefined)	-	-	-	-	-	.	.
COc1ccc2oc(C)c(C(=O)NN)c2c1	-	-	-	-	-	.	.
CCn1cc(C(=O)OCc2ccccc2)c(=O)c2ccc(C)nc21	-	-	-	-	-	.	.
O=C(Nc1ccccc1Cl)N1CCC2(CC1)Oc1ccccc1C(=O)N2Cc1ccc(F)cc1	.	-	.	-	.	.	.
O=C(C1CCN(c2nnc(N3CCCC3=O)s2)CC1)N1CCN(Cc2ccc3c(c2)OCO3)CC1	-	57	-	-	-	-	-
COc1cccc(CN2CC(C(=O)NCc3cccc(Cl)c3)CCC2=O)c1 (centres undefined)	-	-	-	-	-	.	.
CCN(CC)c1sc(S(=O)(=O)c2ccccc2)nc1S(=O)(=O)c1ccc(C)cc1	.	-	.	-	.	.	.
COc1ccc(NS(=O)(=O)c2cnc(N)nc2)cc1Cl	.	-	.	-	.	.	.
O=C(NCCN1CCN(c2ccccc2)CC1)Nc1ccc(Cl)cc1	82	75	-	-	-	-	?
Cc1c(CN2CCCCC2)c(O)n(CCCO)c(=O)c1C#N	-	-	-	-	-	.	.
SMILES	D2 antag	D2 ag-1	D2 PAM-1	D2 PAM-2	D2 ag-2	D3 ag	D2 ag-3
CCOc1ccc(/C=C/c2nc(C#N)c(NC3CCCCC3)o2)cc1	.	-	.	-	.	.	.
COCCNc1nc(NCc2ccccc2)c2cnn(C)c2n1	.	.	-	.	-	.	.
CCc1ccc(NC(=O)N2CC(C)Oc3ccc(C)cc32)cc1 (centres undefined)	.	-	.	-	.	.	.
CCC1CCc2c(sc(NC(=O)C3CC=CCC3C(=O)O)c2C#N)C1 (centres undefined)	-	62	-	-	?	16µM	?
Cc1ccccc1NC(=O)COc1coc(CN2CCN(c3ccccc3)CC2)cc1=O	-	55	-	-	?	-	-
COc1ccc2c(CN3CCCC3)cc(=O)oc2c1	.	.	-	.	-	.	.
Cc1cnc(C(=O)N2CCCC(N3CCN(c4cccc(C(F)(F)F)c4)CC3)C2)cn1 (centres undefined)	-	-	-	-	-	-	-
CCOc1ccc(C2c3[nH]c4ccccc4c3CCN2C(=O)CSc2ccccc2)cc1 (centres undefined)	.	-	.	-	.	.	.
Cc1cccc2sc(NC(=O)Cn3cccc3)nc12	-	-	-	-	-	.	.
Cc1ccc2c(=O)cc(C(=O)Nc3c(C(=O)c4ccccc4)oc4ccccc34)oc2c1C	.	-	.	-	.	.	.
OC(COCC1COc2ccccc2O1)CN1CCN(c2ccccc2)CC1 (centres undefined)	60	67	-	-	?	?	?
O=S(=O)(c1ccc2nc(COc3ccc(Cl)cc3Cl)[nH]c2c1)N1CCOCC1	38	-	-	-	-	-	-
COc1ccc2nc3sc(C(=O)NCCN4CCc5ccccc5C4)cc3cc2c1	53	66	-	-	?	-	?
CCOc1ccc(N(CC(=O)NCCOc2ccc(C)cc2)S(=O)(=O)c2ccccc2)cc1	-	-	-	-	-	.	.
CCCC(c1nnnn1CCOC)N1CCN(Cc2ccccc2)CC1 (centres undefined)	-	33	-	-	-	-	-
CCOc1ccc(C(=O)c2cn(CC(=O)Nc3ccc4c(c3)OCCO4)c3ccc(F)cc3c2=O)cc1	.	-	.	-	.	.	.
CCc1ccc(C2c3c(-c4cc(C)ccc4O)n[nH]c3C(=O)N2CCO)cc1 (centres undefined)	.	-	.	-	.	.	.
O=C(CN1CCN(c2ccccn2)CC1)Nc1cccc(S(=O)(=O)N2CCOCC2)c1	-	42	-	-	-	-	?
Cc1ccc2[nH]c3c(c2c1)CCCC3=O	-	-	-	-	-	.	.
OC(COCc1ccccc1)CN1CCN(c2ccccc2F)CC1 (centres undefined)	111	64	-	-	-	?	?
N#C/C(=C\c1cc(Br)c(O)c(Br)c1)c1nc2ccccc2c(=O)[nH]1	.	.	.	-	.	.	.
CCOC(=O)N1CCC(NCCNC(=O)c2ccccc2)CC1	51	66!	-	-	-	-	-
COc1ccc(/C(N)=N/OC(=O)c2ccco2)cc1	-	-	-	-	-	.	.
CCCSCCCNC(=O)CN1C(=O)CCn2nc(-c3cn(C)c4ccccc34)cc21	.	-	.	.	.	.	.
